This note sets out measurements from PubChem BioAssay AID720541 (National Center for Advancing Translational Sciences (NCATS), 2013).

Hit rate of the full screen: of about 1,300 compounds, about 420 (32%) were called active. Another 32% or so got no clear call; they are omitted. Calls follow the shape of the dose curve; as a rule, active = well fitted inhibition curve with a large enough effect; inconclusive = small, poorly fitted or top-dose-only effect; inactive = no such curve, though single readings can be large or run the other way. This is one part of the list. Entries that show only a call come without a potency.
Potency is read from the fitted curve at half-maximal effect.

For this test, the target named is C-terminal-binding protein 1 (Homo sapiens) (UniProt Q13363). Briefly: qHTS for Inhibitors of the Phosphatase Activity of Eya2: Carboxyl-terminal binding protein (CtBP) Counterscreen for Cherry-picked Compounds. Also: nearly all actives have a fitted effect of over 65% in size. The following applies: purified protein-protein binding, AlphaScreen, 3 h; series mostly up to 46.1 µM. The gist of the method:
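Cherry-picked compounds (final 2.5 nM–46 uM) were incubated 2 h at RT with 25 nM CtBP-6xHIS and 25 nM GST-E1A. Alpha beads (20 ug/mL) were then added for 1 h, light-protected; DMSO and E1A peptide inhibitor wells set the normalization.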
A general note: qHTS replaces the single test concentration by a dilution series.
For the compound `CCn1c(C)cc(/C=C2/SC(=O)N(C(C)C(=O)OC)C2=O)c1C` (stereo not drawn), the Potency result is “inactive”.
The value for `CN(C)c1ccc(/C=C/C=C2/C=Cc3ccccc32)cc1` was 5.36 µM (active); that for `Cc1nnc(NC(=O)CSc2ccc3nnc(-c4ccccn4)n3n2)s1` was “inactive”; that for `O=C(NCc1ccc2c3c(cccc13)C(=O)N2)c1cccs1` was “inactive”.
`O=C(O)c1ccc(N/N=C/c2cc3cc4c(cc3nc2Cl)OCCO4)cc1`: the Potency result was “inactive”.
The result for `CCOC(=O)C(C)N1C(=O)S/C(=C\c2ccc(-c3ccccc3C(=O)O)o2)C1=O` (stereo not drawn) reads 15.1 µM (active); that for `CN(C)c1ccc(/C=C2\C=Cc3ccccc32)c(Cl)c1`, 8.49 µM (active).
As for `O=c1c2ccccc2nnn1CSc1nnc(C2COc3ccccc3O2)n1-c1ccccc1` (stereo not drawn), the Potency result was “inactive”.
The result for `CCc1cc2c(=O)[nH]c(-c3ccccn3)nc2s1` reads 1.9 µM (active); that for `CC(NC(=O)c1cc2c(s1)CS(=O)(=O)C2)c1ccccc1` (stereo not drawn), “inactive”.
The result for `NNC(=O)c1nc[nH]c1C(=O)Nc1ccccn1` reads 8.49 µM (active); that for `Cc1cc(=O)n2nc(N3CCCC(C(=O)Nc4ccc(C)c(C)c4)C3)sc2n1` (stereo not drawn), “inactive”; that for `Cc1nc(COC(=O)c2c(C)nn(-c3ccccc3)c2C)cs1`, “inactive”.
The value for `COc1ccc(Br)cc1CNC(=O)c1ccc2c(c1)N(C)CCS2` was “inactive”; that for `O=C(NN=C1CCCC1)c1[nH]c2ccc(Br)cc2c1-c1ccccc1` was “inactive”; that for `CC1CCN(CC2C(=O)O[C@@H]3C[C@@]4(C)CCC[C@H](C)C4=C[C@H]23)CC(C)(C)C1` (stereo partly drawn) was “inactive”.
On to `Cc1cc(C(=O)COC(=O)c2cccnc2Cl)c(C)n1-c1c(C)n(C)n(-c2ccccc2)c1=O`, for which the Potency result is “inactive”.
The value for `CCN(CC)c1ccc(NC(=S)NC(=O)c2cccs2)cc1` was 10.7 µM (active); that for `COc1cc(/C=C2/C=Cc3ccccc32)ccc1N(C)C` was 8.49 µM (active).
The value for `CC(C)Cn1c(SC(C)C(=O)Nc2ccc(N3CCOCC3)cc2)nc2ccccc21` (stereo not drawn) was “inactive”; that for `Cc1ccc(-c2nnc(Nc3ccc4c(c3)OCO4)c3ccccc23)cc1S(N)(=O)=O` was “inactive”.
Take `Nc1ccc(N2CCCCC2)c2nonc12`: the Potency is 6.75 µM (active).
The result for `O=C(NC(=S)Nc1ccccc1N1CCCCC1)c1ccco1` reads “inactive”; that for `COc1ccccc1NC(=O)CCCCCN1C(=O)c2cccc3cccc(c23)C1=O`, “inactive”; that for `O=C(COc1ccccc1)Nc1nnc(-c2ccco2)o1`, 16.9 µM (active).
The result for `O=C(Cn1c(C(=O)N2CCc3ccccc3C2)cc2sccc21)c1ccccc1` reads “inactive”.
The result for `Cc1ccc(CNC(=O)C2CCN(S(=O)(=O)c3ccc4nc5c(c(C(=O)O)c4c3)CC(C)CC5)CC2)cc1` (stereo not drawn) reads 10.7 µM (active); that for `Cc1ccc2cc(NC(=O)CC(CC(=O)O)c3ccccc3)ccc2n1` (stereo not drawn), 15.1 µM (active).
Turning to `Cc1csc(NC(=O)CSc2ccc(-c3ccccn3)nn2)n1`, the Potency is 4.26 µM (active).
The result for `Cc1cc(=O)n2[nH]c(Nc3cccc(Cl)c3)nc2n1` reads “inactive”; that for `CN(C)c1ccc(/C=C2\C=Cc3ccccc32)cc1[N+](=O)[O-]`, 7.57 µM (active).
The result for `Cc1ccc(NC(=O)c2ccc3[nH]c(=O)c(=O)[nH]c3c2)nc1` reads 6.75 µM (active); that for `COc1ccc(Cc2nc3c4c(ncn3n2)Oc2ccc3ccccc3c2C4c2ccc(OC)c(OC)c2)cc1` (stereo not drawn), “inactive”.
The result for `Cc1cc(C)c(NC(=O)CSc2ccc(-c3ccccn3)nn2)c(C)c1` reads 3.38 µM (active); that for `CS(=O)(=O)n1nc(OC(=O)c2cccs2)cc1N`, “inactive”; that for `COc1ccc(CNC(=O)c2sc(=O)n(Cc3cc(Cl)ccc3OC)c2C)cc1`, “inactive”.
Turning to `COC(=O)c1cc2c(ccc3ccccc32)oc1=O`, the Potency was 12 µM (active).
The result for `O=[N+]([O-])c1ccccc1/C=C\C=N\N1CCN(c2ccccc2)CC1` reads “inactive”; that for `O=C(CCS(=O)(=O)c1ccc(Br)cc1)N1CCCCCC1`, “inactive”.
As for `CC(=O)Oc1ccc(C(=O)Nc2cc(NC(=O)c3ccc(OC(C)=O)cc3)cc(C(=O)NC(C)(C)C)c2)cc1`, the Potency was 15.1 µM (active).
The result for `O=C(NC1=C(Nc2ccc(F)cc2)C(=O)c2ccccc2C1=O)c1ccc(Cl)cc1` reads “inactive”; that for `COc1ccc(N(CC(=O)Nc2nc3ccc(C)cc3s2)S(=O)(=O)c2c(C)nn(C)c2C)cc1`, “inactive”.
On to `COc1ccc(/C=C(/C#N)C(=O)Nc2ccc(O)cc2)cc1C(=O)O`, for which the Potency is 6.75 µM (active).
The value for `Cc1cccc(NC(=S)NC(=O)c2ccco2)n1` was 10.7 µM (active); that for `Cc1ccc(C(=O)Oc2ccc3ccc(=O)oc3c2)cc1` was “inactive”.
As for `Cn1ccc2c(N3CCCC3)cc3c(c21)C1CCC3C1` (stereo not drawn), the Potency is 15.1 µM (active).
Regarding `CCC(=O)Nc1nc2c(OC)ccc(OC)c2s1`, the Potency entry is “inactive”.
The value for `Oc1c(Br)cc(Br)cc1CNc1cccc2cccnc12` was 5.36 µM (active).
On to `Cc1nc(-n2[nH]c3c(c2=O)CCCC3)[nH]c(=O)c1Cc1ccccc1`, for which the Potency is 13.5 µM (active).
The value for `NC(=O)[C@@H]1CC2(CC(c3cccc(NC(=O)COc4ccc(Cl)cc4)c3)=NO2)CN1C(=O)COc1ccc(Cl)cc1` (stereo partly drawn) was “inactive”; that for `CC(=O)Nc1ccc(S(=O)(=O)Nc2ccc(N3CCCCC3)cc2)cc1` was 8.49 µM (active); that for `NC(=O)c1c(NC(=O)c2ccc(N3C(=O)CCC3=O)cc2)sc2c1CCCC2` was 0.478 µM (active).
The value for `Brc1ccc(CSc2ccc3nnc(-c4cccnc4)n3n2)cc1` was “inactive”; that for `COc1ccc(Nc2nnc(-c3ccc(C(N)=O)cc3)c3ccccc23)cc1` was 4.78 µM (active); that for `COc1ccc2cc(C(=O)N3CCN(c4ccc(F)cc4)CC3)[nH]c2c1` was “inactive”.
With `COc1cccc(N2CCN(c3ccc4nnc(CCC(=O)Nc5cccc(C(C)=O)c5)n4n3)CC2)c1`, the Potency entry is “inactive”.
The result for `Nc1nc2c(c(=O)[nH]1)C(c1cccc3ccccc13)C1=C(N2)c2ccccc2C1=O` (stereo not drawn) reads 4.26 µM (active); that for `CCOC(=O)c1c(NC(=O)/C=C/C(=O)O)sc(C)c1-c1ccc(Cl)cc1`, “inactive”; that for `Nn1c(SCC(=O)Nc2ccc3c(c2)OCCO3)nnc1-c1ccccn1`, 15.1 µM (active).
The value for `O=c1cc(Nc2ccc3c(c2)OCO3)[nH]c(=O)n1-c1ccc(Br)cc1` was “inactive”; that for `CCc1ccc(NC(=O)COC(=O)c2ccccc2OCC(=O)N(C)C)cc1` was “inactive”; that for `CSCc1cc(N(C)c2ccccc2)nc(-c2ccccn2)n1` was 13.5 µM (active).
For `O=C(Nc1cc([N+](=O)[O-])ccc1O)c1cccc(C(=O)Nc2cc([N+](=O)[O-])ccc2O)c1`, the Potency was 6.01 µM (active).
